The subject of one experiment is PPARg homodimer (NR concentration 180 nM). Briefly: PBM binding z-score (relative to random genomic background probes); higher = stronger binding; sequences stand for … in GC…GCGATTGACAGCGTAGAATGAAGG
The method, boiled down:
(§1)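 On custom Agilent 4×180K arrays, double-stranded probes with 34-nt variable regions carried direct-repeat seeds, single-nucleotide variants, half-site ablations or random human genomic background. Ligand-free nuclear receptor dimers were applied for 1 h, and binding was read with antibodies against each partner (one per run). Binding z-scores come from regression-normalized fluorescence, with the random background probes as reference.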
GATACAGGGTCAAGGCCAGACTACGCGTATTGAT: the PBM binding z-score was found to be 2.54.
The sequence CCAGACAGGTGAGAAGGTAACTGAGCCTCGATTA showed a PBM binding z-score of 0.591.
Consider ATCGAAAGATCGACGAGGTGAGTATACACCGTTT, for which the PBM binding z-score is -0.719.
The sequence CCTACTGGGCCATCAGGTCATTGACATCAACGTT yielded a PBM binding z-score of 1.3.
Take GCGACTGGGGCAAAGCCGGTTACCATAAGGTTGG: the PBM binding z-score is -0.424.
The same measure, in the same setting: for CCGACTGGGGCAGAACGGTTACCATACCATCCGG the value was -0.513.
As to ACTAGCAGGCCAAGTTTGGGTCACTCACACAAAG, the PBM binding z-score was 0.553.
Turning to GCGAGCAGGCCATTTGGGTCACTCAATGACGGGC, the PBM binding z-score amounted to 0.0566.
Regarding AATACAGGGTCACTAGGCCAGAATAGGTACGAAT, the PBM binding z-score came to 2.05.
GCGACTGGGGCATCAGCAGTTTACCATAACTTAA showed a PBM binding z-score of 0.458.
In turn, TCTGCTAGGTCAATGATGGTCAGCTAATCTGCTA showed a PBM binding z-score of 0.244.
For the sequence TCTAGTTGGTCACGGAGGTCACAGACGACGGGTA, the PBM binding z-score amounted to 3.09.
In turn, CCTAGCGGGCCAATCTGGGTCACTCAAGGCTTGA returned a PBM binding z-score of 0.532.
In turn, GCAACGAGGGCAAGTTGATAGCAGAGTTTGATGG registered a PBM binding z-score of 0.288.
In turn, ATATGTAGGTTAAGGGTAATTCAGGTTGGTTCGC registered a PBM binding z-score of 2.15.
On the same count and under the same terms, the figure for CAAACTAGGCCACGAAAGGTCAAAGTCGAATGAC is 4.86; for CTCAAAAGGTCGTGCTCAGGTGAGTATACCAAAC it is 1.51.

Another experiment relates to PXR:RXRa (NR concentration 270 nM, RXRa partner concentration 90 nM). The description is as above. Put shortly:
as §1
In turn, GCGACTGGGGCATCAGCAGGTTACGATAACTTAA yielded a PBM binding z-score of 0.0357.
Consider GATACAGGGTCAAGACCAGAGTACGCGTATTGAT, for which the PBM binding z-score was determined as 3.34.
Same read-out and setting: the figure for TCTTGTAGATCAGCAGGTAAAGAAAGCTGGCCAA is -0.0594; for GGATCGAGGGCAAGTTGATAGCAGAGTTTGATGG it is 0.76.
Regarding ACTGACAGGTGAGTGAAGGTAACTCAGCTGGACG, the PBM binding z-score is -0.21.
Sequence CGTCCAGGGTCAGAGAGGTCAGTGAATGCCGAGT came in with a PBM binding z-score of 6.01.
For the sequence TAGCCTAGGTCGTGCGGGCCAGTATAGTGTCGGC, the PBM binding z-score is -0.419.
For the sequence TCTGCTAGGTCAGTAGGTCAGCTAACGAGCTGCC, the PBM binding z-score worked out at 1.3.
CGAACTATGTCAGAACAGGACAGTGAAGGATGAT returned a PBM binding z-score of -0.225.
Sequence TGAATGAGGTTATAAGATCAGCGAACGTTGCAAA displayed a PBM binding z-score of 0.634.
GCTTACGGGTCAAAGATTATAGCATGAATAGAAT had a PBM binding z-score of 3.23.
Consider AGAACGAGGGCAAGCTGAGTTGATAGCAGAGTAG, for which the PBM binding z-score came out at 1.13.
Sequence CGAACGAGGGCATGAGTGGATAGCAAATGCCGAT showed a PBM binding z-score of 0.213.
Same read-out and setting: for CTCGCAAGGTCGTGCTCAGGTGAGTATACCAAAC the value was 1.76; for TAAGACAGGTGAAGGTAACTCAGGTACGCAGTCG, 0.257; for TGATATAGGTAAAGGTGAAAGTCGAACGATATGA, 0.991.
ATCTCTAGGTAAAGATAGTTCACTGAATGCAAAT displayed a PBM binding z-score of 1.81.
CCGTACGGGTCACGAGGTTATAGCACGACGAGCG returned a PBM binding z-score of 4.73.
On the same count and under the same terms, for CCTACTGGGCCAAAGGTCATTCATTCCAATGCTC the value was 5.58.
TGTCAAAGTTCAAAGGAAACGTAAGTATCCACAC returned a PBM binding z-score of 4.33.
With CTCGAAAGGTCGGTTGAGGTGAGAATACGGATAA, the PBM binding z-score came to 3.13.
Sequence CCAGACAGGTGAAAGTTAACTCAGTCTGGTACGC registered a PBM binding z-score of 0.141.
Same read-out and setting: the figure for GATACAGGGTCAAGGCCAGACTACGCGTATTGAT is 4.03.
Turning to CCAGACAGGTGAGAAGGTAACTGAGCCTCGATTA, the PBM binding z-score was -0.214.
As for ATCGAAAGATCGACGAGGTGAGTATACACCGTTT, the PBM binding z-score is -0.123.
CCTACTGGGCCATCAGGTCATTGACATCAACGTT yielded a PBM binding z-score of 1.67.
GCGACTGGGGCAAAGCCGGTTACCATAAGGTTGG yielded a PBM binding z-score of -0.547.
Same read-out and setting: for CCGACTGGGGCAGAACGGTTACCATACCATCCGG the value was -0.96.
Same read-out and setting: the figure for ACTAGCAGGCCAAGTTTGGGTCACTCACACAAAG is 0.973; for GCGAGCAGGCCATTTGGGTCACTCAATGACGGGC it is 0.738.
AATACAGGGTCACTAGGCCAGAATAGGTACGAAT showed a PBM binding z-score of 3.16.
GCGACTGGGGCATCAGCAGTTTACCATAACTTAA displayed a PBM binding z-score of 0.227.
For the sequence TCTGCTAGGTCAATGATGGTCAGCTAATCTGCTA, the PBM binding z-score was 1.02.
The sequence TCTAGTTGGTCACGGAGGTCACAGACGACGGGTA came in with a PBM binding z-score of 4.61.
As for CCTAGCGGGCCAATCTGGGTCACTCAAGGCTTGA, the PBM binding z-score was 0.83.
In turn, GCAACGAGGGCAAGTTGATAGCAGAGTTTGATGG gave a PBM binding z-score of 0.924.
ATATGTAGGTTAAGGGTAATTCAGGTTGGTTCGC gave a PBM binding z-score of 1.74.
Turning to CAAACTAGGCCACGAAAGGTCAAAGTCGAATGAC, the PBM binding z-score was 5.73.
Same read-out and setting: for CTCAAAAGGTCGTGCTCAGGTGAGTATACCAAAC the value was 3.24.

The values are drawn from the supplement of paper PMC6555819.
